Screen size: about 65,000 compounds; about 640 (0.98%) were called active. The full list was thinned out, with actives kept by preference. A number with no mark means an inactive call.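 Rule for the calls: active = inhibition above a set limit, the mean inhibition across every tested compound plus 3 SD (cut at about 29% in these data); inactive = the rest.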
Target: 5-hydroxytryptamine receptor 1E (Homo sapiens) (UniProt P28566)
Experiment: 5-HT1E receptor antagonists, primary screen, cell-based, HTS (AID 571);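 note: signal is the 460 over 535 nm emission ratio of beta-lactamase substrate; 0% = agonist plus DMSO wells and 100% = wells without agonist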
Conditions: CHO 5-HT1E Ga15 NFAT-bla reporter, FRET, antagonist; at 6 µM; hits give high values

5-hydroxytryptamine receptor 1E (Homo sapiens), sequence (P28566 whole entry, looked up): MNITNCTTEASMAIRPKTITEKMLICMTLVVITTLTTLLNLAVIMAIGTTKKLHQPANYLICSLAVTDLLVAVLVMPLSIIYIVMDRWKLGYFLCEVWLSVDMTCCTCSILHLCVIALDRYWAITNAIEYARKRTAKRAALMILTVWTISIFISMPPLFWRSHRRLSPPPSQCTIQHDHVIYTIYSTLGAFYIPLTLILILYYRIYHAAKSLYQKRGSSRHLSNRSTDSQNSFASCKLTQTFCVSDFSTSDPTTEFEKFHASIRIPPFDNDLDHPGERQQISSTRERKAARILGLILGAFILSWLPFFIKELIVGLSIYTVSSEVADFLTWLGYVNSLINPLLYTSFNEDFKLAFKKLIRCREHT

Row | SMILES | inhibition
1 | CC(C)OCCCNc1ncnc2c1[nH]c1ccc(F)cc12 | 35% (active)
2 | CC1(C)CC(=O)C=C(NCCCNC2CCCCC2)C1 | 7.98%
3 | CCOc1ccccc1NC(=O)C1CCC(CNc2c(N3CCOCC3)c(=O)c2=O)CC1 (configuration not stated) | -7.97%
4 | Cc1cccc(-n2c(O)c(C=Nc3ccccc3N)c(=O)[nH]c2=O)c1 | -5.35%
5 | Cc1cc(C)n(-c2ccc(Cl)c(C(=O)O)n2)n1 | 4.5%
6 | CCC(=O)Nc1ccc(C(=O)CSc2nnc(CNc3ccc(Cl)cc3)o2)cc1OC | 1.52%
7 | COc1ccc(CCNS(=O)(=O)c2ccc(C(=O)NCc3ccco3)cc2)cc1OC | -13.4%
8 | Cc1c(C(=O)NCCN2CCOCC2)sc2nc(-c3ccc(F)cc3)cn12 | -2.05%
9 | CC1CCCC(C)N1CCCNC(=O)c1cc2c(=O)n(C)c3ccccc3c2n1C (configuration not stated) | -8.37%
10 | C/C(CC(O)(/C=N/O)c1ccccc1)=N\O (configuration not stated) | 1.85%
11 | Cc1ccccc1-n1c(SCC(=O)NCc2cccs2)nnc1-c1ccncc1 | -6.81%
12 | COc1ccc(-c2ccc(Nc3ccc(S(=O)(=O)N4CCCC4)cc3)nn2)cc1OC | 20.8%
13 | COCCNC(=O)C(c1ccc(C)o1)N(Cc1cccs1)C(=O)c1snc(C(N)=O)c1N (configuration not stated) | -3.57%
14 | Cc1nnc2sc(-c3ccco3)nn12 | -3.05%
15 | CCOC(=O)c1ccc(-c2ccc(C(=O)Nc3cccnc3)o2)cc1 | 10.9%
16 | COc1ccc(Nc2oc(-c3ccccc3Cl)nc2C#N)cc1 | 75% (active)
17 | C=CCSc1nnc(Cn2c(=O)sc3ccccc32)n1C | 1.57%
18 | COc1ccc(NC(=O)c2c(SC)nsc2SC)cc1 | 3.42%
19 | COc1ccc(-c2cc(C(F)(F)F)nc(S(C)(=O)=O)n2)cc1OC | 70.8% (active)
20 | O=C(Nc1ccccc1N1CCCCC1)c1cccc(F)c1 | -0.39%
21 | Cc1cc(C)cc(OCc2nnc(SCC(=O)OC3CCCCC3)o2)c1 | 1.45%
22 | COc1cc2c(cc1OC)C(c1ccc(C)o1)CC(=O)N2 (configuration not stated) | 11.3%
23 | COc1ccc(OC)c(N=Cc2c(O)[nH]c3ccccc23)c1 | 39.8% (active)
24 | C[N+](C)(C)CCOP(=O)([O-])OC[C@H](O)CO | -4.74%

Row | SMILES | inhibition
25 | COc1ccccc1-n1nnnc1S(=O)(=O)Cc1ccc(Cl)cc1 | 29.9% (active)
26 | CC[C@H]1CN2CCc3cc(OC)c(OC)cc3[C@@H]2C[C@@H]1C[C@H]1NCCc2cc(OC)c(OC)cc21 | 92.4% (active)
27 | Cc1ccc(-c2c3c(=O)n(C)c(=O)n(C)c3cn2-n2cnnc2)cc1 | 30.5% (active)
28 | Fc1ccc2[nH]c3c(N4CCN(Cc5ccc6c(c5)OCO6)CC4)ncnc3c2c1 | 27.4%
29 | COc1c(C)cccc1C(=O)Nc1cc(Cl)ccc1N1CCOCC1 | 0.53%
30 | CCOC(=O)c1cc(-c2nnc(-c3cc(OC)c(OC)c(OC)c3)o2)c(C)nc1C | -9.6%
31 | Cc1ccc(-c2noc(CSc3nnnn3-c3ccccc3)n2)cc1 | 4.04%
32 | COc1cc(C(=O)N(Cc2ccc(N(C)C)cc2)C2CCS(=O)(=O)C2)cc(OC)c1OC (configuration not stated) | -0.54%
33 | COc1ccccc1N1CCN(Cc2nnnn2CCc2ccccc2)CC1 | -0.82%
34 | C/C(=C\C(=O)c1cccnc1)Nc1ccc(C)c(C)c1 | -0.61%
35 | O=S(=O)(c1ccccc1)N(CC(O)CN1CCCCC1)c1ccccc1 (configuration not stated) | -17.2%
36 | COc1ccc2c(c1OC)C(=O)N(c1ncn[nH]1)C2 | -0.04%
37 | CN1CCCC(OC(=O)COc2ccc(Br)cc2)C1 (configuration not stated) | -15.4%
38 | O=C(c1ccco1)N1CCN(CC(=O)N(C2CCCCC2)C2CCS(=O)(=O)C2)CC1 (configuration not stated) | 16.6%
39 | COC(=O)Cc1nc2ccccc2[nH]1 | -1.34%
40 | CN=C1SC(C(=O)O)CC(=O)N1C (configuration not stated) | 1.76%
41 | Cc1cn(C2C=CC(CO)O2)c(=O)[nH]c1=O (configuration not stated) | -4.28%
42 | CC(=O)NCCc1ccc(S(=O)(=O)N(C)C2CCS(=O)(=O)C2)cc1 (configuration not stated) | -8.57%
43 | Fc1ccc2nc(N3CCCCC3)sc2c1 | 1.55%
44 | CCN(CC(=O)NCc1cccs1)c1nnnn1-c1ccccc1 | 28.8% (active)
45 | Cc1ccccc1NC(=O)c1cc(S(=O)(=O)N2CCOCC2)cs1 | -6.32%
46 | CCn1c(Cc2ccccc2)nnc1SCC(=O)Nc1ccccc1 | -6.68%
47 | O=S(=O)(NCc1ccccn1)c1ccc(F)cc1 | 0.49%

— PubChem BioAssay AID571 (The Scripps Research Institute Molecular Screening Center, 2007)
